According to ChEMBL document CHEMBL3988442, “University of Dundee, Small-Polar-MMV Screening Library” (2021):
Out of some 48,000 compounds screened, about 13,000 (27%) showed an effect of 50% or more. This is one part of the list.

Tested on: Wolbachia pipientis
Experiment: Anti-Wolbachia Cell-Based Screen
Type: functional
Set-up: scale not given: in the data most compounds retested in dose-response had high values
Details: 5 µM

| Compound | Percent Effect |
| --- | --- |
| CN(Cc1ncnn1C1Cc2ccccc2C1)C1CCS(=O)(=O)C1 (centres undefined) | 124.4% |
| COc1cc(CN2CC[C@@]3(CCCO3)[C@@H](O)C2)ccc1F | -7.237% |
| CCNC(=O)[C@@H]1C[C@H](NC(=O)Cc2ccsc2)CN1Cc1ccc(C)o1 | 8.656% |
| O=C(NC1CC1)N1C[C@@H]2CCN(C(=O)c3cscn3)[C@@H]2C1 | 121.3% |
| Cc1[nH]ncc1CCCNC(=O)Nc1ccc(S(C)(=O)=O)nc1 | 0.4286% |
| COc1ccc(F)cc1C[S+]([O-])CC(=O)NCc1ccccc1 (centres undefined) | -20.74% |
| Cc1cc(C(F)(F)F)nn1C(C)C(=O)Nc1ccncc1 (centres undefined) | 11.57% |
| Cc1ccccc1CCC(=O)N1CCc2ncnc(NCCO)c2CC1 | -0.3127% |
| CCCn1cnnc1CNC(=O)CC1C(=O)NCCN1C(C)C (centres undefined) | -4.75% |
| FC(F)(F)CCN(Cc1ccon1)C1CCC1 | 0.2197% |
| O=C(c1ccccn1)N1CCC(Nc2cccnn2)CC1 | 18.78% |
| CCOc1ncccc1C(=O)NC1CCCN(c2ncccn2)C1 (centres undefined) | 120.7% |
| CC(C)Sc1ncccc1C(=O)NCc1ccc(O)cc1 | 102.9% |
| Cc1ncc(S(C)(=O)=O)c(C2CCCNC2)n1 (centres undefined) | 6.84% |
| O=C(CCc1cccs1)N1CCC(N2CCNC2=O)CC1 | 8.278% |
| CCCOCC(=O)N1CCCN(Cc2csc(CC)n2)CC1 | 2.804% |
| CC(C)N1CCO[C@@H]2CN(C(=O)NCc3ccccc3)CC[C@@H]2C1.O=C(O)C(F)(F)F | 99.72% |
| COc1ccc(C(=O)n2nc(C)c(C)c2C)cc1 | 10.75% |
| Cc1oc(C(=O)O)cc1S(=O)(=O)Nc1ccc(Cl)cc1F | 103.2% |
| Cl.Fc1ccc(F)c(CN2CCC(c3cc4ncccc4cn3)CC2)c1 | 84.15% |
| Cn1cnnc1C1CCN(c2cncc(-n3cccn3)n2)CC1 | 0.9995% |
| CCCSCC(=O)N1CCN(c2ccc(C)cc2)CC1C (centres undefined) | -1.95% |
| CC(C)OCc1ccccc1CNC(=O)C(C)S(=O)(=O)C(C)C (centres undefined) | 93.94% |
| Cc1cnc(C(=O)N2CCCN(Cc3csc(C)n3)CC2)cn1 | 7.438% |
| COc1cccc2c1OCC(C(=O)NCCc1nnc(C)s1)C2 (centres undefined) | 6.125% |
| COc1cccc(COC(C)C(=O)N(C)Cc2nnc3n2CCC3)c1 (centres undefined) | -2.392% |

| Compound | Percent Effect |
| --- | --- |
| CCCS(=O)(=O)N1CCC2(CC1)CN(C(=O)N(C)C)c1ccccc12 | -3.576% |
| COc1cccc2c1OCC(CNc1ccc(C)nn1)C2 (centres undefined) | -0.7094% |
| O=C(CN1CCNC1=O)NCc1ccc2sccc2c1 | 117.7% |
| CC(=O)N1CCN(Cc2c(C)sc3ccccc23)CC(O)C1 (centres undefined) | -5.1% |
| COCCN1CCCC(O)(CN2CCN(c3cnccn3)CC2)C1=O (centres undefined) | -3.22% |
| COC(=O)c1ccc(NC(C)c2ccc3c(c2)CC(=O)N3)nn1 (centres undefined) | 83.43% |
| CCc1nc(N)sc1C(=O)N1CCC(c2cc(O)nc(C)n2)CC1 | -4.912% |
| NC(=O)CN1CCC(C(=O)NCc2nc(-c3ccc(F)cc3)cs2)CC1 | 0.3881% |
| Cc1cnn(CC2CN(c3cnc4ccccc4n3)CCO2)c1 (centres undefined) | -7.583% |
| O=C(NCC(F)(F)F)c1coc(COc2cccc(F)c2)n1 | -8.912% |
| CSc1ccc(-c2cc(CN)nc3ccnn23)cc1.Cl | 95% |
| Cc1ccccc1N1CCN(C(=O)CC(C)C)CC1 | -38.06% |
| O=C(O)c1cccc(N2C[C@H](NC(=O)C3CCOCC3)[C@@H](C3CC3)C2)n1 | -12.83% |
| CCC(CN1CCCC1)NC(=O)C1(c2ccc(F)cc2)CC1 (centres undefined) | 125.8% |
| N#Cc1cccnc1N1CCCC(CO)(Cc2ccc(F)cc2)C1 (centres undefined) | -22.45% |
| CN1CCN([C@@H]2CCN(Cc3cccc(-n4cccn4)c3)C[C@H]2O)CC1 | -7.292% |
| Cc1cc(NCCNc2ccc(C#N)cn2)nc(C)n1 | -1.6% |
| COc1ccc(CN2C[C@@H](CN(C)C)[C@@H](CO)C2)cc1CN1CCCC1 | 7.819% |
| COc1ccccc1S(=O)(=O)N1CC(N(C)C)Cc2ccccc21 (centres undefined) | 4.709% |
| COc1ccc(Br)c(C(=O)NCCNc2ccc(C(F)(F)F)cn2)c1 | 2.511% |
| Cl.O=C(Nc1nc2c(s1)CNCC2)C1CC1 | 114.1% |
| CC(NCCN1CCN(C(=O)C2CCCC2)CC1)c1cnn(C)c1 (centres undefined) | 3.842% |
| Cc1c[nH]nc1C1CCCCN1C(=O)Cn1cc(Cl)cn1 (centres undefined) | -1.424% |
| CC(C)Oc1ccc(CNC(=O)c2cc(C(N)=O)cs2)cc1F | -0.429% |
| O=C(Nc1ccccc1F)N(CCO)CCOCC(F)(F)F | -14.38% |
| CCN1CC[C@@]2(C(=O)N(C)C)CCN(C(=O)NC(C)C)CC[C@@H]12 | -5.445% |

| Compound | Percent Effect |
| --- | --- |
| CCCNC(=O)C(C)n1nc(-c2ccc(C)o2)cc(N)c1=O (centres undefined) | 87.57% |
| CCOCC(=O)N1C[C@@H]2CC[C@H](C1)N(Cc1ccccn1)C2=O | 2.863% |
| Cc1cccc(CN2C[C@@H]3COC[C@]3(CNC(=O)N3CCCC3)C2)n1.O=C(O)C(F)(F)F.O=C(O)C(F)(F)F | 5.948% |
| CC(=O)N1CCO[C@@H]2CN(Cc3ccccc3F)C[C@@H]2C1.O=C(O)C(F)(F)F | 102.5% |
| Cc1cnn(CC(C)NCc2ccc(S(C)(=O)=O)cc2)c1 (centres undefined) | 4.95% |
| Cc1nccc(CN2CC[C@H](Oc3cccc(F)c3)[C@@](C)(O)C2)n1 | -4.258% |
| CC(C)NC(=O)N1CCOC2(CCCN(c3ncccc3F)C2)C1.O=C(O)C(F)(F)F (centres undefined) | 108.5% |
| COc1cccc(S(=O)(=O)CCN2CCC3(CC2)OCCO3)c1 | -7.046% |
| Cc1nc(C)n(CC2CCCN(c3ccc(C#N)cn3)C2)n1 (centres undefined) | 123% |
| Cc1noc(C)c1-c1cc(CCC2CN(C(=O)CN)CCO2)ncn1 (centres undefined) | 152% |
| O=C(Nc1ccccc1Oc1cccc(F)c1)C1CCS(=O)(=O)C1 (centres undefined) | 17.61% |
| O=C(CN1CCCC1c1nc2cc(F)ccc2[nH]1)NCc1ccccn1 (centres undefined) | -7.361% |
| N#CCc1ccc(NC(=O)N[C@H](CO)Cc2ccc(O)cc2)cc1 | -6.882% |
| Cc1cc(NC(=O)NCCc2ccc(S(N)(=O)=O)cc2)n(C)n1 | -16.74% |
| CCn1cnnc1CNC(=O)NC(c1ccccc1)C1CCCC1 (centres undefined) | 9.923% |
| CNC(=O)[C@@H]1C[C@H](n2cc(-c3ccc(CN4CC=CC4)cc3)nn2)CN1 | 109.2% |
| Cc1nc2c(c(N3CCCOCC3)n1)CCN(c1nccs1)CC2 | 108.7% |
| CN(Cc1nccn1C)S(=O)(=O)Cc1cccc(C#N)c1 | 6.063% |
| CS(=O)(=O)NCc1ccc(C(=O)NCc2ccc3c(c2)CCC3)o1 | 9.511% |
| COc1ccc(OCc2nc(C(=O)N3CC[C@H](O)[C@@H](O)C3)co2)cc1 | -2.37% |
| CNS(=O)(=O)c1csc(C(=O)N(C)Cc2ccccc2C)c1 | -9.289% |
| O=C1CC[C@@H](C(=O)N2CCc3[nH]nc(COc4cccc(Cl)c4)c3C2)N1 | 3.497% |
| Cc1ccc(N2CC[C@@H]3O[C@@H](COCc4cccnc4)CC[C@@H]32)nn1.O=C(O)C(F)(F)F.O=C(O)C(F)(F)F | 4.893% |
| CCc1cc(CN(C)C(=O)C2CC(=O)N(c3cccc(O)c3)C2)on1 (centres undefined) | -10.41% |
| CC(=O)c1cccc(NC(=O)COc2c(C)n(C)ccc2=O)c1 | 5.404% |
| COc1ccc(C)cc1NC(=O)Nc1cnc(N2CCN(C)CC2)nc1 | -7.75% |

| Compound | Percent Effect |
| --- | --- |
| Cn1c2c(ccc1=O)CCN(Cc1ccoc1)CC2.O=C(O)C(F)(F)F | 97.4% |
| COCCC1(CO)CCCN(CCCc2ccccc2)C1 (centres undefined) | -2.01% |
| O=C(Nc1ccccc1)N1C[C@H]2C[C@H](C(=O)N3CCCC3)[C@@H](C1)O2 | 100.5% |
| CCCC(=O)N1CCN(c2cc(-n3cnc(C)c3C)nc(C)n2)CC1 | -4.899% |
| CC(C)Nc1ncnc2c1CCNCC2 | -5.966% |
| Cc1noc(NC(=O)c2ccc(Br)s2)n1 | 1.553% |
| Cn1cnnc1CN1CCC2(CCCN(C3CCCCC3)C2=O)C1 (centres undefined) | 111.9% |
| COc1c(CNC2CCc3cc(C)ccc32)c(C)nn1C (centres undefined) | 196.3% |
| CCCc1n[nH]c(C2CN(C(=O)c3ccnc(C4CC4)n3)CCO2)n1 (centres undefined) | 146% |
| Cl.Cl.O[C@@H]1C[C@@](CNCc2cccc(Cl)c2)(COc2cnccn2)C[C@@H]1O | -20.67% |
| CCn1cc(CN(C)S(=O)(=O)N2CCCC2c2ccco2)cn1 (centres undefined) | -4.974% |
| CS(=O)(=O)N1CCOCC12CCN(Cc1ccc(F)cc1)CC2.O=C(O)C(F)(F)F | 90.38% |
| O=S1(=O)COCCN1Cc1ccc(F)c(F)c1 | 115.2% |
| O=C(NS(=O)(=O)c1cnn(-c2ccccc2F)c1)c1ccoc1 | 8.506% |
| O=c1cc(N2CCNCC2)cnn1Cc1noc(C2CCCC2)n1 | 5.676% |
| CC(C)c1nc(C2CCCN2Cc2ccno2)no1 (centres undefined) | -3.719% |
| O=C(NCCn1ccnc1)c1cc(Br)c[nH]1 | -7.332% |
| CCc1cn[nH]c1C1CCCN(C(=O)c2cc(C#N)c(=O)[nH]c2C)C1 (centres undefined) | -3.715% |
| COc1ccc(-c2nc(CN3CCCC3Cn3cccn3)no2)cc1 (centres undefined) | 1.848% |
| CN(Cc1ncnn1C)c1ccnc(Cc2ccccc2)n1 | -0.8819% |
| CN(C)S(=O)(=O)N1CCC(Oc2ccc(C#N)cn2)CC1 | -10.68% |
| c1ccc(Oc2ncccc2CNCc2ccccn2)cc1 | 6.646% |
| CCCN(CC1COc2ccccc2O1)C(=O)c1ncoc1CC (centres undefined) | -65.56% |
| CN1CCN(C(=O)CCn2nnc3ccccc32)CC(C(N)=O)C1 (centres undefined) | 138.2% |
| COC(=O)c1ccc(N2CCN(C(=O)c3cc(C)on3)C(C)C2)cc1 (centres undefined) | -4.868% |
| CC1COCCN1Cc1nc(C(C)(C)C)no1 (centres undefined) | 110.8% |
